Several values for one entry are separate records, joined by “and”; a condition that tells them apart may be missing. Equal values may be shown once. Records with an inconclusive call do not appear. Where a structure was tested more than once in an assay, its records may differ in their call. Activity calls are given as the source filed them. How the source made its calls: active means hit-call score of the fitted dose curve at least 0.9, where 1 is the maximum; inconclusive means response in the unintended direction; inactive means score below 0.9.
The compounds below were run on frog Estrogen Receptor (ER), gene 398734 (assay: ATG_frER1_XSP2: Attagene TRANS-FACTORIAL Multi-Species (XSP2) HepG2 Assay for frog Estrogen Receptor (ER) (AID 2283821);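 further: hits raise reporter mRNA above DMSO baseline so potency means agonist or activator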).
Procedure: ATG_XSP2_multi-species_TRANS is a cell-based, multiplexed assay created by modifying the existing Attagene TRANS-FACTORIAL system to include a panel of nuclear receptors from some or all the following species: human (Homo sapiens), mouse (Mus musculus), frog (Xenopus laevis), zebrafish (Danio rerio), chicken (Gallus gallus), and turtle (Chrysemys picta). The ECOTOX-FACTORIAL format uses HepG2, a human liver cell line, with measurements taken at 24 hours after chemical dosing in a 24-well plate. Xsp2 included 3 nM 6-alpha-fluorotestosterone and 1.5 nM norgestrel to stimulate the androgen receptor.ATG_frER1_XSP2 is one of 29 assay components measured or calculated from the ATG_XSP2_multi-species_TRANS assay. It is designed to make measurements of mRNA induction, a form of inducible reporter, as detected with fluorescence intensity signals by Reverse transcription polymerase chain reaction (RT-PCR) and Capillary electrophoresis technology.The assay endpoint ATG_frER1_XSP2 was analyzed in the positive analysis fitting direction relative to DMSO as the negative control and baseline of activity. Using a type of inducible reporter, measures of mRNA for gain-of-signal activity can be used to understand the reporter gene at the transcription factor-level as they relate to the gene ER. Furthermore, this assay endpoint can be referred to as a primary readout, because this assay has produced multiple assay endpoints where this one serves a reporter gene function. To generalize the intended target to other relatable targets, this assay endpoint is annotated to the nuclear receptor intended target family, where the subfamily is steroidal.
Human liver HepG2 cells are transiently transfected with multiple reporter transcription units (MRTUs) in 6-well plates using FuGene 6 reagent (Roche; 3 ml FuGene/1 mg DNA). The MRTU constructs are regulated by a cis-regulating element (promoter). […] A major difference between the CIS and TRANS system is that in CIS activities of endogenous TFs are measured, whereas the TRANS assay evaluates changes in activities of exogenous, chimeric NR-Gal4 proteins. […] At the end of 24 hour incubation, total RNA was isolated using TriZol reagent (Invitrogen). The isolated RNA is then reverse-transcribed using oligo(dT) primer and Mo-MLV reverse transcriptase (Invitrogen) with DNAse I (Ambion) treatment for 30 min. The one-tenth of the produced cDNA was amplified by PCR using Taq DNA polymerase (Invitrogen) and two reporter sequence-specific primers. The PCR products were fluorescently labeled by primer extension with 6-arboxyfluorescein (6-FAM) 5'-labeled reporter sequence-specific primer (2 min at 95 C, 20 s at 68 C and 10 min at 72 C) and these products were digested with 5U of HpaI (New England Biolabs) for 2h at 37 C. The fragments were purified using Qiaquick PCR columns (Qiagen), analyzed on an ABI 3130xL genetic analyzer (Applied Biosystems) with peak positions identified by using a set of X-rhodamine (ROX)-labeled MapMarker1000 molecular weight standards (BioVentures). The raw capillary electrophoresis data was processed using Attagraph software (Attagene).
With `CC(C)(C)CC(C)(C)c1ccc(O)cc1` the AC50 was 3.4 µM (active). For `O=S(=O)(c1ccc(Cl)cc1)c1ccc(Cl)cc1`, the outcome was “inactive” and the AC50 was 26.4 µM (active). For `O=C1C2(Cl)C3(Cl)C4(Cl)C(Cl)(Cl)C5(Cl)C3(Cl)C1(Cl)C5(Cl)C24Cl` (stereo unspecified), the outcome was “inactive”. With `C[C@]12CCC(=O)C[C@@H]1CC[C@@H]1[C@@H]2CC[C@]2(C)[C@@H](O)CC[C@@H]12` the outcome was “inactive”. In the case of `COP(=O)(OC)O/C(=C\Cl)c1cc(Cl)c(Cl)cc1Cl`, the outcome was “inactive”. In the case of `CC12CC1(C)C(=O)N(c1cc(Cl)cc(Cl)c1)C2=O` (stereo unspecified), the outcome was “inactive”. `CC(C)(C)c1cc(O)ccc1O` was tested, and the AC50 was 15.6 µM (active). For `Clc1ccc(C2(Cn3cncn3)CC(Br)CO2)c(Cl)c1` (stereo unspecified), the AC50 was 9.65 µM (active) and 5.35 µM (active). With `CC(C)C1CCC(Cc2ccc(Cl)cc2)C1(O)Cn1cncn1` (stereo unspecified) the outcome was “inactive”. In the case of `CC(=O)C=C(C)C`, the outcome was “inactive”. For `C[C@]12CC[C@H](O)CC1=CC[C@@H]1[C@@H]2CC[C@]2(C)C(=O)CC[C@@H]12`, the AC50 was 3.14 µM (active) and 1.55 µM (active). With `Oc1ccc(-c2ccccc2)cc1` the AC50 was 2.17 µM (active) and 811 nM (active). `C[C@H]1CCCC(=O)CCC/C=C/c2cc(O)cc(O)c2C(=O)O1` was tested, and the AC50 was 7.04 nM (active) and 6.82 nM (active). For `CC1(C)CCC(Cc2ccc(Cl)cc2)C1(O)Cn1cncn1` (stereo unspecified), the outcome was “inactive”. `Oc1c(I)cc(I)cc1I` was tested, and the outcome was “inactive”.

From PubChem BioAssay (EPA / NIEHS)
